Laboratory results taken from PubChem BioAssay (NCI).
Where “and” joins values, the source holds several entries; their conditions need not be identical. Equal values may be shown once. About 83,000 compounds went through this panel and 20% of them were active in at least one assay; those are over-represented in the sample as a whole.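 Step 1: grow cells in 96-well plates. Step 2: add test compound at a single concentration. Step 3: incubate 48 h. Step 4: record percent growth.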 Calls of active or inactive are those of the source. The calls were made as follows: active = growth percent below 10; inactive = the rest.

Legend:
Assay in all cases: NCI-60 one-dose screen, 48 h (100 = growth as untreated, 0 = no growth, -100 = all killed)
Settings in all cases: 10 µM unless noted
[1] = tested on: DU-145 prostate
[2] = tested on: K-562 leukemia
[3] = tested on: MALME-3M melanoma
[4] = tested on: MDA-MB-231 breast
[5] = tested on: RXF 393 renal
[6] = tested on: SF-268 CNS
[7] = tested on: SF-295 CNS
[8] = tested on: SF-539 CNS
[9] = tested on: UACC-257 melanoma
[10] = tested on: M14 melanoma

| Structure (SMILES) | growth [1] | growth [2] | growth [3] | growth [4] | growth [5] | growth [6] | growth [7] | growth [8] | growth [9] | growth [10] |
| --- | --- | --- | --- | --- | --- | --- | --- | --- | --- | --- |
| CCOC(=O)Nc1ccc2c(c1)/C(=N\NC(N)=S)c1ccccc1-2 | 64.1% (inactive) and 84.3% (inactive) | 33.9% (inactive) | 89.4% (inactive) | 32.7% (inactive) and 47.6% (inactive) | 8.9% (active) and 12.6% (inactive) | 78.6% (inactive) and 85.7% (inactive) | 3.9% (active) and 30% (inactive) | 13.8% (inactive) and 31% (inactive) | 41.9% (inactive) and 91.3% (inactive) | 42% (inactive) and 61.6% (inactive) |
| CC(C)C(=O)Nc1ccc([N+](=O)[O-])c(C(F)(F)F)c1 | 74% (inactive) and 113% (inactive) | 57.1% (inactive) and 62.1% (inactive) | 83.3% (inactive) and 88% (inactive) | 84.7% (inactive) and 102% (inactive) | 104% (inactive) | 88.6% (inactive) and 102% (inactive) | 76.7% (inactive) and 92% (inactive) | 96.9% (inactive) and 92.7% (inactive) | 108% (inactive) and 112% (inactive) | 98.9% (inactive) and 92.9% (inactive) |
| CCOc1ccc2c(S(=O)(=O)O)cccc2c1[N+](=O)[O-] | 104% (inactive) and 116% (inactive) | 101% (inactive) and 88.4% (inactive) | 106% (inactive) and 101% (inactive) | 106% (inactive) and 110% (inactive) | 114% (inactive) and 100% (inactive) | 99.1% (inactive) and 96.2% (inactive) | 104% (inactive) and 107% (inactive) | 102% (inactive) and 107% (inactive) | 114% (inactive) and 100% (inactive) | 108% (inactive) and 99.6% (inactive) |
| COc1cc2nc(N3CCN(C(=O)C4COc5ccccc5O4)CC3)nc(N)c2cc1OC (stereo not given) | 102% (inactive) and 106% (inactive) | 93.3% (inactive) and 96.7% (inactive) | 113% (inactive) and 83.2% (inactive) and 95.6% (inactive) | 76.3% (inactive) and 86.2% (inactive) and 100% (inactive) | 86.4% (inactive) and 83.4% (inactive) and 109% (inactive) | 100% (inactive) and 89.5% (inactive) and 98.6% (inactive) | 108% (inactive) and 71.1% (inactive) and 101% (inactive) | 115% (inactive) and 89.9% (inactive) and 102% (inactive) | 101% (inactive) and 106% (inactive) | 104% (inactive) and 96.4% (inactive) and 96.3% (inactive) |
| COc1cc2c(c(OC)c1OC)-c1ccc(OC)c(=O)cc1[C@@H](NC(C)=O)CC2 | -26.3% (active) and 0.564% (active) and -28.6% (active) | 9.04% (active) and 10.4% (inactive) and -25.7% (active) | 45.1% (inactive) and 43.1% (inactive) and 39% (inactive) | 16.3% (inactive) and -21.5% (active) and -9.65% (active) | 34% (inactive) and 33.7% (inactive) and 15.3% (inactive) | 33.5% (inactive) and 27.5% (inactive) and 35.1% (inactive) | 2.25% (active) and 12.5% (inactive) and 7.89% (active) | -9.65% (active) and -24.7% (active) and -10.6% (active) | 76.9% (inactive) and 66.3% (inactive) and 24.9% (inactive) | 2.32% (active) and -7.49% (active) and 1.7% (active) |
| Nc1nc(SC/C=C/CCl)c2[nH]cnc2n1 | 110% (inactive) | 103% (inactive) and 90.7% (inactive) | 114% (inactive) and 92.3% (inactive) | 112% (inactive) and 102% (inactive) | 112% (inactive) and 133% (inactive) | 104% (inactive) and 107% (inactive) | 97.2% (inactive) and 112% (inactive) | 114% (inactive) and 97.5% (inactive) | 94.7% (inactive) and 102% (inactive) | 107% (inactive) and 98.9% (inactive) |
| Cc1cc(-c2ccc(NS(=O)(=O)c3ccccc3)c(C)c2)ccc1NS(=O)(=O)c1ccccc1 | 93.8% (inactive) and 94.7% (inactive) | 62.7% (inactive) and 65.9% (inactive) | 79.6% (inactive) and 120% (inactive) | 70.1% (inactive) and 74.5% (inactive) | 70.1% (inactive) and 119% (inactive) | 91.5% (inactive) and 106% (inactive) | 58.1% (inactive) and 99.4% (inactive) | 108% (inactive) and 95.9% (inactive) | 93.6% (inactive) and 110% (inactive) | 87.4% (inactive) and 99% (inactive) |
| O=C(N/N=C/c1ccc2c(c1)OCO2)c1ccncc1 | 114% (inactive) and 113% (inactive) | 106% (inactive) | 110% (inactive) and 82.1% (inactive) | 94.5% (inactive) and 108% (inactive) | 114% (inactive) and 103% (inactive) | 109% (inactive) and 102% (inactive) | 113% (inactive) and 107% (inactive) | 101% (inactive) and 123% (inactive) | 92.9% (inactive) and 112% (inactive) | 105% (inactive) and 103% (inactive) |
| O=C(Nc1ccc([N+](=O)[O-])cc1Cl)c1cc(Cl)ccc1O | 3.92% (active) and 17.7% (inactive) | 3.36% (active) and 12.4% (inactive) | -8.09% (active) and -27.3% (active) | -43.3% (active) and -31.2% (active) | -27.4% (active) and -21.6% (active) | 5.52% (active) and 16.4% (inactive) | -56.8% (active) and -57.8% (active) | -16.5% (active) and 4.67% (active) | -34.2% (active) and 3.09% (active) | -24.1% (active) and -34.4% (active) |
| CN(C)c1ccc(/C=C(\C#N)c2ccccc2)cc1 | 15.7% (inactive) and 38.1% (inactive) | 11.3% (inactive) and 14% (inactive) and 23.9% (inactive) | 53.7% (inactive) and 51.2% (inactive) and 57.3% (inactive) | 55.7% (inactive) and 50.3% (inactive) and 48.9% (inactive) | -6.38% (active) and -3.64% (active) | 43.5% (inactive) and 61.1% (inactive) and 56% (inactive) | -18.9% (active) and 23.5% (inactive) and 17% (inactive) | -2.9% (active) and -3.11% (active) and -13.1% (active) | 20.1% (inactive) and 66.6% (inactive) and 56.6% (inactive) | 19.1% (inactive) and 30.2% (inactive) and 24% (inactive) |
| Oc1ccccc1C=NCC1CCC(CN=Cc2ccccc2O)CC1 (stereo not given) | 3.17% (active) | 99.4% (inactive) | 113% (inactive) | 101% (inactive) | 76.4% (inactive) | 93.9% (inactive) | 71.6% (inactive) | 100% (inactive) | 102% (inactive) | 98.8% (inactive) |
| N#C/C(=C/c1c(O)ccc2ccccc12)C(N)=O | 104% (inactive) | 97.4% (inactive) | 99.4% (inactive) | 86.4% (inactive) | 98.3% (inactive) | 95.4% (inactive) | 91.2% (inactive) | 102% (inactive) | 106% (inactive) | 94.5% (inactive) |
| Cc1cc(O)c(C(C)C)cc1S(=O)(=O)O (tested in a mixture with another compound) | 120% (inactive) and 5.68% (active) and 115% (inactive) | 111% (inactive) and 3.5% (active) and 104% (inactive) | 99.7% (inactive) and 47.1% (inactive) and 93.1% (inactive) | 107% (inactive) and 10.3% (inactive) and 90.1% (inactive) | 97.3% (inactive) and 8.53% (active) and 118% (inactive) | 101% (inactive) and 22% (inactive) and 109% (inactive) | 101% (inactive) and 77.7% (inactive) | 93.1% (inactive) and 4.98% (active) and 94.7% (inactive) | 92.6% (inactive) and 40.4% (inactive) and 94.9% (inactive) | 91.5% (inactive) and -39.1% (active) and 106% (inactive) |
| CN1CCN(c2ccc3nc(-c4c(N)c5c(F)cccc5[nH]c4=O)[nH]c3c2)CC1 | 33.5% (inactive) and 29.3% (inactive) | -26.6% (active) and -24.4% (active) | 7.87% (active) and -13.5% (active) | 42.4% (inactive) and 52.5% (inactive) | -1.36% (active) and 26.3% (inactive) | 44.7% (inactive) and 48.9% (inactive) | 56.6% (inactive) and 71.6% (inactive) | 6.28% (active) and 11.5% (inactive) | -59.4% (active) and -18.1% (active) | -25.3% (active) and 2.34% (active) |
| CN(C)c1ccc(C(Cc2ccc3ccccc3n2)Cc2ccc3ccccc3n2)cc1 | 81.9% (inactive) | 29.8% (inactive) and 85.6% (inactive) | 64.8% (inactive) and 106% (inactive) | 58.2% (inactive) and 64% (inactive) | 73.6% (inactive) and 85.5% (inactive) | 68.3% (inactive) and 95.3% (inactive) | 24.7% (inactive) and 64.9% (inactive) | 67.6% (inactive) and 106% (inactive) | 32.4% (inactive) and 99% (inactive) | 27.2% (inactive) and 75.5% (inactive) |
